In PubChem BioAssay (NCI):
The panel holds about 79,000 compounds, 15% with a hit somewhere; the sample as a whole holds those more often. Cut-off read from the data, not from the text of the source: active = growth inhibition above about 70%; inactive = the rest.

How the values were obtained:
[1] = NCI Yeast Anticancer Drug Screen. Data for the rad50 strain (AID 155);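 note: 0% = growth of vehicle-only cultures of the same strain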; settings: S. cerevisiae rad50 strain growth inhibition; at 50.0 µM; hits give high values
Outline: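 A DNA repair-deficient yeast mutant serves as the test organism; compound-induced growth inhibition is calculated against vehicle-treated cells.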

[2] = NCI Yeast Anticancer Drug Screen. Data for the mec2-1 strain (AID 157); settings: S. cerevisiae mec2-1 strain, at 50.0 µM, hits give high values
Outline: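 Test agents were screened against the mec2-1 yeast strain, with defined DNA repair or cell cycle alteration. Growth was scored as inhibition against vehicle-only controls.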

[3] = NCI Yeast Anticancer Drug Screen. Data for the sgs1 mgt1 strain (AID 161);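 note: 0% = growth of cultures given vehicle only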; settings: S. cerevisiae sgs1 mgt1 strain, at 50.0 µM, hits give high values
Outline: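 Inhibition of yeast growth, normalised to vehicle-treated controls, is reported for a strain bearing genetic alterations in DNA damage repair.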

[4] = NCI Yeast Anticancer Drug Screen. Data for the cln2 rad14 strain (AID 165);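 note: 0% = growth equal to vehicle treated cultures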; settings: S. cerevisiae cln2 rad14 strain, at 50.0 µM, hits give high values
Outline: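 Growth of compound-exposed yeast (cln2 rad14 genotype) measured and expressed as inhibition relative to vehicle.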

[5] = NCI Yeast Anticancer Drug Screen. Data for the bub3 strain (AID 167); settings: S. cerevisiae bub3 mutant strain, at 50.0 µM, hits give high values
Outline: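 Inhibition values come from growth of compound-treated mutant yeast normalised to vehicle-treated controls.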

[6] = NCI Yeast Anticancer Drug Screen. Data for the mlh1 rad18 strain (AID 175); settings: S. cerevisiae mlh1 rad18 strain growth inhibition; at 50.0 µM; hits give high values
Outline: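 In this whole-cell yeast screen, a strain with altered DNA damage repair is challenged with compound, and its growth is measured against matched vehicle-treated controls.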

Measured: growth inhibition

CC(/C=C/c1ccccc1)=N\NC(=O)c1ccccc1
inactive: [1] 44.8% | [2] 5.3% | [3] -5.4% | [4] 4.3% | [5] -15.1% | [6] -47.1%

CCOC1OC(C(O)CO)C(O)C1O (stereo not drawn)
inactive: [1] -16.9% | [2] -18.8% | [3] 5.25% | [4] -39.9% | [5] -18% | [6] -17%

Cc1ccc(N=C2N=C(N3CC(C)OC(C)C3)c3ccccc32)cc1 (stereo not drawn)
inactive: [1] -12.9% | [2] -22.9% | [3] -15.6% | [4] -7.8% | [5] 0% | [6] -21.4%

CC(C)C1=C(Cc2ccccc2)C(=O)O/C1=C\c1cc(Cl)c(O)c(Cl)c1
inactive: [1] 19.9% | [2] 8% | [3] 24.6% | [4] 25.6% | [5] 32.5% | [6] -30.9%

Cn1c(=O)c2c(nc(Cl)n2C)n(C)c1=O
inactive: [1] 42.5% | [2] 14.5% | [3] -16.1% | [4] -29.3% | [5] -7.65% | [6] 28.9%

FC(F)(F)c1nn2c(c(-c3ccccc3)c(-c3ccccc3)c3ccccc32)c1C(F)(F)F
inactive: [1] 32.9% | [2] 11.2% | [3] 28.9% | [4] 25.6% | [5] -4.4% | [6] 31.8%

CC(C)CC(C)OC(=O)CC(CC(=O)OC(C)CC(C)C)C(=O)OC(C)CC(C)C (stereo not drawn)
inactive: [1] -6.8% | [2] -17.1% | [3] -13.1% | [4] 26.2% | [5] 20.9% | [6] -4.15%

COc1ccc(NC=O)c(C(=O)CCNC(C)=O)c1
inactive: [1] -14.9% | [2] -20.2% | [3] -13.4% | [4] -6.8% | [5] -16.3% | [6] -51.2%

CC(=O)OCCSc1ccc(Cl)cc1
inactive: [1] -2.4% | [2] 9.8% | [3] 6.6% | [4] -33.2% | [5] -23.3% | [6] -7.65%

CCCC(=O)Oc1ccc(C(C)(C)C)cc1C
inactive: [1] -5.65% | [2] -19.1% | [3] 3.4% | [4] -19.3% | [5] -0.5% | [6] -8.6%

CSC(SC)=C1CCCC(=C(SC)SC)C1=O
inactive: [1] -6.95% | [2] -9.3% | [3] -9.55% | [4] 6.95% | [5] -0.45% | [6] -8.9%

NC(=O)NC(=O)NCc1ccccc1
inactive: [1] -1.35% | [2] 0.35% | [3] -12.8% | [4] -7.65% | [5] 6.6% | [6] -4.9%

CCOC(CN(C)C(=S)Nc1cccc2ccccc12)OCC
inactive: [1] -27.1% | [2] -30.1% | [3] -2.2% | [4] -6.45% | [5] -6.9% | [6] -13.2%

COc1ccc(-c2nc(-c3cc4c(ccc5ccccc54)oc3=O)cs2)cc1
inactive: [1] 24.4% | [2] 18.5% | [3] 1.45% | [4] 15% | [5] 0.9% | [6] -41.5%

COc1cc(C(=O)O[C@H]2CCC3CCC2N3C)cc(OC)c1OC (stereo partly drawn)
inactive: [1] -46.4% | [2] -31.7% | [3] -4.05% | [4] -9.45% | [5] -3.85% | [6] -47%

Cc1cccc(CCSCCc2cccc(C)[n+]2[O-])[n+]1[O-]
inactive: [1] 19.8% | [2] -2.45% | [3] -1.1% | [4] 17.4% | [5] 0.8% | [6] 1.8%

COC(=O)C(C(=O)C(=O)Nc1ccc(C)cc1)c1nc2ccc([N+](=O)[O-])cc2[nH]c1=O (stereo not drawn)
inactive: [1] 16.9% | [2] 15.2% | [3] 0.8% | [4] -3.95% | [5] 22.2% | [6] 4.6%

CCC(C#N)NC1CCN(Cc2ccccc2)CC1 (stereo not drawn)
inactive: [1] 1.3% | [2] -23.1% | [3] -2.05% | [4] 6.1% | [5] -7.75% | [6] 5.85%
